Consider 60 compounds from PubChem BioAssay AID1159554 (Broad Institute, 2015).

In all, about 94,000 compounds went through this assay and about 2,100 (2.2%) were called active. This excerpt belongs to a sample that is enriched for actives. Unmarked numbers belong to inactive results. Cut-off read from the data, not from the text of the source: active = activity change below about -80%; inconclusive = no clear call, values can overlap the other calls; inactive = above that.

The experiment is described as follows: Dd2 malaria parasite growth inhibition – SYBR Green fluorescence, single dose replicates, primary screen (AID 1159554). As to conditions: P. falciparum Dd2 growth, 72 h, at 10 µM, hits give low values.
`O=C(NC1CCC1)[C@@H]1[C@@H](CO)[C@@H]2Cn3c(ccc(/C=C/c4ccccc4)c3=O)[C@@H]2N1Cc1ccncc1`: the activity change was -2.62%. For the compound `C[C@H]1CN([C@@H](C)CO)C(=O)c2ccccc2-c2ccccc2CO[C@@H]1CN(C)S(=O)(=O)c1ccc(C(F)(F)F)cc1`, the activity change is -83.7% (active). Consider `O=C(C[C@H]1C[C@@H]2c3cc(NC(=O)C4CCC4)ccc3O[C@@H]2[C@H](CO)O1)NC1CCCCC1`, for which the activity change is 12%. For `O=C(Nc1cc(F)ccc1F)N1CC(=O)N2[C@H](CO)[C@@H](c3ccc(-c4cccnc4)cc3)[C@@H]2C1`, the activity change is -15.2%. The value for `CO[C@H]1CN(C)C(=O)c2cc(NS(C)(=O)=O)ccc2OC[C@@H](C)N(Cc2ccccc2)C[C@@H]1C` was -41.2%.

With `Cc1noc(C)c1NC(=O)Nc1ccc2c(c1)C(=O)N([C@H](C)CO)C[C@H](C)[C@H](CN(C)Cc1ccc(Oc3ccccc3)cc1)O2`, the activity change is -39.9%. As to `C[C@H]1CCCCO[C@@H](CN(C)C(=O)Nc2ccccc2)[C@@H](C)CN([C@@H](C)CO)C(=O)c2cc(NC(=O)Nc3ccc(F)cc3)ccc2O1`, the activity change was -17.9%. With `Cc1nc(N2[C@H](CO)[C@H](c3ccccc3)[C@H]2CNCC2CCC2)sc1C`, the activity change is -89.7% (active). With `C[C@H](CO)N1C[C@H](C)[C@H](CN(C)S(=O)(=O)c2ccccc2)Oc2c(NC(=O)CCCCCC(=O)Nc3ccccc3N)cccc2C1=O`, the activity change was -73.2%. Then `CC(=O)N(C)C[C@@H]1Oc2cc(C#Cc3ccccc3F)ccc2S(=O)(=O)N([C@@H](C)CO)C[C@@H]1C`, with -36.8%; and `COc1ccc(S(=O)(=O)N(C)C[C@H]2OCCCC[C@@H](C)Oc3ccc(NS(=O)(=O)c4ccc(C)cc4)cc3C(=O)N([C@@H](C)CO)C[C@@H]2C)cc1`, with -36.4%.

As for `O=C(C[C@@H]1C=C[C@@H](NS(=O)(=O)c2ccccc2)[C@@H](CO)O1)NCc1ccccc1F`, the activity change was 8.12%. The value for `C[C@H]1CN([C@@H](C)CO)S(=O)(=O)c2ccc(C#Cc3cccnc3)cc2O[C@H]1CN(C)C(=O)CN(C)C` was -40.6%; that for `C[C@@H]1CN([C@H](C)CO)C(=O)c2cc(NC(=O)Nc3ccc(F)cc3)ccc2O[C@@H](C)CCCCO[C@@H]1CN(C)CC1CCCCC1` was -82.5% (active); that for `C[C@@H]1CN([C@@H](C)CO)S(=O)(=O)c2ccc(C#CC(C)(C)O)cc2O[C@H]1CN(C)C(=O)CN(C)C` was 31.6%. For the compound `C[C@H]1CCCCO[C@@H](CN(C)C(=O)Nc2cccc3ccccc23)[C@@H](C)CN([C@@H](C)CO)C(=O)c2cc(NS(=O)(=O)c3ccc(Cl)cc3)ccc2O1`, the activity change is -44.1%. As to `C[C@@H]1CCCCO[C@@H](CN(C)C(=O)Nc2ccc(F)cc2)[C@H](C)CN([C@H](C)CO)C(=O)c2cc(NC(=O)Nc3cccc4ccccc34)ccc2O1`, the activity change was -24.3%.

As to `CC(C)NC(=O)N(C)C[C@@H]1OCCCC[C@@H](C)Oc2ccc(NC(=O)CCCN(C)C)cc2C(=O)N([C@@H](C)CO)C[C@@H]1C`, the activity change is -5.33%. The value for `C[C@@H]1CN([C@@H](C)CO)S(=O)(=O)c2ccc(C#Cc3ccccc3)cc2O[C@@H]1CN(C)C(=O)C1CC1` was -82.5% (active). As to `C[C@@H]1CN([C@@H](C)CO)C(=O)c2cccc(NC(=O)c3ccc(-c4nccs4)cc3)c2O[C@@H]1CN(C)Cc1ccncc1`, the activity change is -15.6%. For `CC(=O)N1[C@H](CO)[C@H](c2ccccc2)C12CN(C(=O)c1ccccn1)C2`, the activity change is -28.2%.

As to `COc1ccc(S(=O)(=O)N(C)C[C@@H]2OCCCC[C@H](C)Oc3ccc(NC(=O)Nc4ccccc4)cc3C(=O)N([C@@H](C)CO)C[C@H]2C)cc1`, the activity change is -79.2%.

Regarding `COCC(=O)N1CCC2(CC1)CN(Cc1ccccc1Cl)[C@H](CO)c1c2c2ccc(OC)cc2n1C`, the activity change was -60.4%. For the compound `C[C@H]1CN([C@@H](C)CO)C(=O)c2cccc(NS(=O)(=O)c3cccs3)c2O[C@H]1CN(C)Cc1ccc(C(=O)Nc2ccccc2N)cc1`, the activity change is -87.1% (active).

On to `COc1ccc(-c2ccc([C@@H]3[C@H](CN(C)S(C)(=O)=O)N[C@@H]3CO)cc2)cc1`, for which the activity change was -61.4%. Then `COCC(=O)N1[C@H](CO)[C@@H](c2ccccc2)C12CN(Cc1cc(F)ccc1F)C2`, with -89% (active); and `C[C@@H]1CN([C@@H](C)CO)C(=O)Cc2cc(NC(=O)CCCN(C)C)ccc2O[C@@H]1CN(C)Cc1ccc(-c2ccccc2)cc1`, with -71.2%. For the compound `COc1cccc(CN(C)C[C@H]2OCc3ccccc3-c3c(n(C)c4ccccc34)C(=O)N([C@@H](C)CO)C[C@@H]2C)c1`, the activity change is -62%. The value for `COc1ccc2c3c([nH]c2c1)[C@H](CO)N(Cc1ccccc1OC)CC31CCN(S(=O)(=O)c2ccccc2)CC1` was -79.1%. Then `COc1ccc(NC(=O)Nc2cccc3c2O[C@@H](CN(C)C(=O)NC(C)C)[C@H](C)CN([C@H](C)CO)C3=O)cc1`, with -26.3%; and `COCCNC(=O)[C@@H]1[C@@H](CO)[C@@H]2Cn3c(ccc(-c4ccccc4F)c3=O)[C@@H]2N1C(=O)C1CC1`, with 7.64%; and `O=C(Nc1ccccc1F)N1CC(=O)N2[C@@H](CO)[C@H](c3ccc(C#CC4CCCC4)cc3)[C@@H]2C1`, with -8.5%. Then `C[C@H]1CN([C@@H](C)CO)C(=O)c2cc(/C=C/c3ccccc3)cnc2O[C@@H]1CN(C)C(=O)NC1CCCCC1`, with -82.8% (active); and `COc1ccc2c3c([nH]c2c1)[C@H](CO)N(Cc1ccccc1Cl)CC31CN(C(=O)C2CC2)C1`, with -92.3% (active); and `C[C@@H]1CN([C@@H](C)CO)S(=O)(=O)c2ccc(C#Cc3ccncc3)cc2O[C@@H]1CN(C)S(=O)(=O)c1ccccc1`, with -55.9%. As to `CCCC#Cc1cnc2c(c1)C(=O)N([C@@H](C)CO)C[C@@H](C)[C@@H](CN(C)C(=O)c1ccccc1)O2`, the activity change is -15.9%.

`O=C(C[C@H]1CC[C@H]2NC[C@@H](O)COC[C@@H]2O1)NCCN1CCCC1`: the activity change was 9.89%. On to `C[C@@H]1CCCCO[C@H](CN(C)Cc2ccccc2)[C@@H](C)CN([C@@H](C)CO)C(=O)c2cc(NC(=O)Nc3ccc(F)cc3)ccc2O1`, for which the activity change is -73.3%. For the compound `C[C@H](CO)N1C[C@H](C)[C@@H](CN(C)CC2CCCCC2)Oc2ccc(NS(=O)(=O)c3cccs3)cc2CC1=O`, the activity change is -7.92%. The value for `CNC(=O)C[C@@H]1CC[C@@H]2[C@H](COC[C@@H](O)CN2S(=O)(=O)c2ccccc2Cl)O1` was 24.5%. Regarding `COCC(=O)N1CC2(C1)CN(Cc1ccccc1F)[C@@H](CO)c1[nH]c3cc(OC)ccc3c12`, the activity change was -88.4% (active). Then `C[C@@H]1CCCCO[C@H](CN(C)C(=O)NC2CCCCC2)[C@H](C)CN([C@@H](C)CO)C(=O)c2cc(NC(=O)Nc3ccc(F)cc3)ccc2O1`, with -11.4%.

`C[C@@H]1CN([C@@H](C)CO)C(=O)c2cccc(NC(=O)c3cnccn3)c2O[C@H]1CN(C)Cc1ccc(C(=O)O)cc1`: the activity change was -5.79%. As for `COc1ccc2c3c([nH]c2c1)[C@@H](CO)N(Cc1ccc2c(c1)OCO2)CC31CN(C(=O)Nc2c(C)noc2C)C1`, the activity change is -13.6%. The value for `CCC(=O)N(C)C[C@H]1Oc2ncc(C#CC(C)C)cc2C(=O)N([C@@H](C)CO)C[C@H]1C` was 34.1%. Then `CCC(=O)N1CC2(C1)CN(Cc1nccs1)[C@@H](CO)c1c2c2ccc(OC)cc2n1C`, with 3.74%.

In the case of `C[C@@H]1CN([C@H](C)CO)C(=O)c2c(c3ccccc3n2C)-c2ccccc2CO[C@H]1CN(C)S(=O)(=O)c1ccccc1F`, the activity change is -58.8%. In the case of `O=C(Nc1ccc(F)cc1)N[C@H]1C=C[C@@H](CC(=O)N2CCOCC2)O[C@H]1CO`, the activity change was -16.7%. On to `O=C(C1CCCCC1)N1[C@H](CO)[C@@H](c2ccccc2)C12CN(Cc1cccc(Cl)c1)C2`, for which the activity change is -90.7% (active).

Regarding `C[C@@H]1CCCCO[C@@H](CN(C)Cc2ccc(C(F)(F)F)cc2)[C@@H](C)CN([C@H](C)CO)C(=O)c2cc(NC(=O)Nc3ccccc3)ccc2O1`, the activity change was 74.5%. The value for `O=C(c1ccccn1)N1CC(=O)N2[C@H](CO)[C@H](c3ccc(C#CCc4ccccc4)cc3)[C@H]2C1` was -46.8%. The value for `CNC[C@H]1OCCCC[C@H](C)Oc2ccc(NC(=O)Nc3ccc(C(F)(F)F)cc3)cc2C(=O)N([C@H](C)CO)C[C@@H]1C` was -14.8%; that for `Cc1ccccc1S(=O)(=O)N(C)C[C@@H]1OCc2ccccc2-c2c(n(C)c3ccccc23)C(=O)N([C@H](C)CO)C[C@H]1C` was -67.7%. Then `C[C@H](CO)N1C[C@H](C)[C@H](CN(C)C(=O)C2CCCCC2)Oc2ncc(C#Cc3cccc(F)c3)cc2C1=O`, with -86.4% (active); and `COCCNC[C@@H]1[C@H](c2ccccc2)[C@H](CO)N1c1nc(C)c(C)s1`, with -28.1%. `COc1ccc(NC(=O)N(C)C[C@H]2Oc3cc(C#CCN(C)C)ccc3S(=O)(=O)N([C@@H](C)CO)C[C@@H]2C)cc1`: the activity change was 7.25%. The value for `COc1ccc(NC(=O)N(C)C[C@@H]2Oc3ncc(-c4ccc(C#N)cc4)cc3C(=O)N([C@@H](C)CO)C[C@H]2C)cc1` was 34.7%; that for `COc1ccc2c3c([nH]c2c1)[C@H](CO)N(Cc1cccc(F)c1)CC31CCN(Cc2ccccn2)CC1` was -92.5% (active). The value for `C[C@H](CO)N1C[C@H](C)[C@@H](CN(C)Cc2ccc(Cl)c(Cl)c2)Oc2ccc(NC(=O)Nc3ccc(C(F)(F)F)cc3)cc2CC1=O` was -87.2% (active); that for `COc1ccc(NC(=O)Nc2ccc3c(c2)C(=O)N([C@H](C)CO)C[C@H](C)[C@@H](CN(C)S(=O)(=O)c2ccc(OC)cc2)OCCCC[C@H](C)O3)cc1` was 0.392%.
